This passage reports growth inhibition results from PubChem BioAssay (NCI).

Assay [1] can be described thus: NCI Yeast Anticancer Drug Screen. Data for the rad50 strain (AID 155).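 Note: 0% = growth of vehicle-only cultures of the same strain.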 Particulars: S. cerevisiae rad50 strain growth inhibition; at 50.0 µM; hits give high values. In outline:
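Inhibition values express reduced yeast growth in compound-treated cultures relative to vehicle-treated controls.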

Assay [2] can be described thus: NCI Yeast Anticancer Drug Screen. Data for the mec2-1 strain (AID 157). Conditions: S. cerevisiae mec2-1 strain, at 50.0 µM, hits give high values. The procedure, abridged: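 Cells of the genetically defined mec2-1 yeast strain are incubated with test compound. Inhibition of growth is calculated against vehicle-treated controls.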
Assay [3] in a line: NCI Yeast Anticancer Drug Screen. Data for the sgs1 mgt1 strain (AID 161).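 Note: 0% = growth of cultures given vehicle only.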 Particulars: S. cerevisiae sgs1 mgt1 strain, at 50.0 µM, hits give high values. In outline: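 Test agents were incubated with a DNA-repair-mutant yeast strain. Growth was then read and compared against vehicle-treated controls.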
The nature of assay [4]: NCI Yeast Anticancer Drug Screen. Data for the cln2 rad14 strain (AID 165).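 Note: 0% = growth equal to vehicle treated cultures.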 Particulars: S. cerevisiae cln2 rad14 strain, at 50.0 µM, hits give high values. In outline:
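The screen exposed genetically defined yeast (cln2 rad14) to test compounds and scored growth inhibition relative to vehicle-treated controls.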

Assay [5] is described as follows: NCI Yeast Anticancer Drug Screen. Data for the bub3 strain (AID 167). Conditions: S. cerevisiae bub3 mutant strain, at 50.0 µM, hits give high values. In outline:
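Steps: expose the mutant yeast strain to compound; grow alongside vehicle-treated cultures; measure growth; express inhibition against the vehicle cultures.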

Assay [6] is described as follows: NCI Yeast Anticancer Drug Screen. Data for the mlh1 rad18 strain (AID 175). Particulars: S. cerevisiae mlh1 rad18 strain growth inhibition; at 50.0 µM; hits give high values. The procedure, abridged:
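Compound-treated yeast growth, normalised to vehicle controls. Strain bears defined DNA repair mutations.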

The panel holds about 79,000 compounds, 15% with a hit somewhere; the sample as a whole holds those more often. Unmarked numbers belong to inactive results. Activity calls are given as the source filed them. Cut-off read from the data, not from the text of the source: active = growth inhibition above about 70%; inactive = the rest.

On to `O=C1NC(=O)C(O)(C2=C(O)CCC2=O)C(=O)N1`, for which the growth inhibition in assay [1] is 12.8%; in assay [2], -0.3%; in assay [3], 4.9%; in assay [4], -25.6%; in assay [5], 13.9%; in assay [6], 10.4%.
For the compound `COc1cc(C)c(OP(=O)(OC)OC)cc1C`, the growth inhibition in assay [1] is 15.3%; in assay [2], 0.7%; in assay [3], 13.6%; in assay [4] it was 59.1%; in assay [5] it was 1.7%; in assay [6] it was -0.65%.
Turning to `CCC(=O)[O-].CCC(=O)[O-].N.N.N.N.[Co+3].[O-][Cl+3]([O-])([O-])[O-]`, the growth inhibition in assay [1] is -9.55%; in assay [2], -1.6%; in assay [3], -9.1%; in assay [4], 17.9%; in assay [5], 2.05%; in assay [6], -12.2%.
Turning to `COc1ccc(C(CC(=O)O)CC(=O)N(CCCl)CCCl)cc1C` (stereo not given), the growth inhibition was 64% in assay [1]; 25.6% in assay [2]; 17% in assay [3]; 27.1% in assay [4]; 63.7% in assay [5]; 24.4% in assay [6].
As for `CC[N+](CC)(CC)CC.N#CC(C#N)=C([SH2+])[SH2+].N#CC(C#N)=C([SH2+])[SH2+].[Co+2]`, the growth inhibition in assay [1] is 95.3% (active); in assay [2], 95.8% (active); in assay [3], 56%; in assay [4], 94.5% (active); in assay [5], 98.9% (active); in assay [6], 98.7% (active).
With `Nc1ccc([N+](=O)[O-])cc1N`, the growth inhibition in assay [1] was 9.15%; in assay [2], -14.7%; in assay [3], -12.8%; in assay [4], -36.9%; in assay [5], -17.4%; in assay [6], 10.2%.
For the compound `CC1=C(C)C(=O)O[C@@H]([C@](C)(O)[C@]2(O)CC[C@@]3(O)[C@@H]4C[C@H]5O[C@]56CC=CC(=O)[C@]6(C)[C@H]4CC[C@]23C)C1`, the growth inhibition in assay [1] is 45.1%; in assay [2], 64.7%; in assay [3], 43.8%; in assay [4], 27.3%; in assay [5] it was 45.9%; in assay [6], 40.2%.
On to `Cc1cc([N+](=O)[O-])c(N)c([N+](=O)[O-])c1`, for which the growth inhibition was -1.55% in assay [1]; -11.1% in assay [2]; -9.8% in assay [3]; 3.6% in assay [4]; -10.8% in assay [5]; -4.75% in assay [6].
Consider `CCOP(=O)(OCC)C(O)C(C)C` (stereo not given), for which the growth inhibition in assay [1] is 3.5%; in assay [2] it was 16.9%; in assay [3], 5.2%; in assay [4], -19.8%; in assay [5], 7.5%; in assay [6] it was 0.35%.
For the compound `COC1CC2C=CC3C4OC2(/C(C)=C/C(C)C(C(C)O)OC1=O)C3C(O)C(C)C4OC(=O)c1ccc[nH]1` (stereo not given), the growth inhibition in assay [1] is 14.7%; in assay [2], 6.35%; in assay [3], 13.3%; in assay [4] it was 10.7%; in assay [5], -2.85%; in assay [6] it was 14.1%.
Take `C=CCC1(C(=C)C)C(=O)NC(=O)NC1=O`: the growth inhibition was 6.05% in assay [1]; 6.05% in assay [2]; 1.4% in assay [3]; 2.75% in assay [4]; -13.8% in assay [5]; -11.3% in assay [6].
For the compound `CC(CO)[N+](=O)[O-]` (stereo not given), the growth inhibition in assay [1] was 0.75%; in assay [2], 1.15%; in assay [3], -5.05%; in assay [4] it was -15.2%; in assay [5], 1.5%; in assay [6], 1%.
Turning to `CC12CCC3C(CCC4CC(Cl)CCC43C)C1CCC2=O` (stereo not given), the growth inhibition in assay [1] is 9.95%; in assay [2], 8.5%; in assay [3], 6.25%; in assay [4], -59.4%; in assay [5] it was -6.1%; in assay [6] it was -5.05%.
For the compound `CCCCCCCCCCCCCC(=O)O.[Pb]`, the growth inhibition in assay [1] was -4.8%; in assay [2], 7.35%; in assay [3] it was -5.9%; in assay [4], -0.65%; in assay [5], -12.7%; in assay [6], 5%.
In the case of `O=C(Nc1cccc(S(=O)(=O)F)c1)/C(=C/c1ccc([N+](=O)[O-])cc1)c1ccccc1`, the growth inhibition in assay [1] is 88.5% (active); in assay [2] it was 86% (active); in assay [3] it was 86.7% (active); in assay [4], 79.2% (active); in assay [5] it was 81.2% (active); in assay [6], 88.2% (active).
With `CC(=O)Nc1cccc([As]=O)c1` (stereo not given), the growth inhibition is 11.5% in assay [1]; 2.75% in assay [2]; 9.95% in assay [3]; 7.6% in assay [4]; -10.8% in assay [5]; 19.1% in assay [6].
For `CC(=O)NC1C([Se][As](C)C)OC(COC(C)=O)C(OC(C)=O)C1OC(C)=O` (stereo not given), the growth inhibition was -15.2% in assay [1]; -20.4% in assay [2]; 23.6% in assay [3]; -7.3% in assay [4]; -2.95% in assay [5]; -6.5% in assay [6].
With `CCOC(=O)C12CCC(=O)C=C1CN(C)CC2` (stereo not given), the growth inhibition in assay [1] was -2.25%; in assay [2], 0.1%; in assay [3], -3.3%; in assay [4] it was -17.1%; in assay [5] it was -13.2%; in assay [6], 0.8%.
As for `CCCOP1(=O)C=C(C)C(Cl)=C(C)C1` (stereo not given), the growth inhibition in assay [1] is 33.5%; in assay [2], -4.6%; in assay [3], 20%; in assay [4] it was -1.45%; in assay [5], -14.7%; in assay [6], 34.8%.
For the compound `[C-]#[O+].[C-]#[O+].[C-]#[O+].[C-]#[O+].[Cr].c1ccc(P(CCP(CCP(c2ccccc2)c2ccccc2)c2ccccc2)CCP(c2ccccc2)c2ccccc2)cc1` (stereo not given), the growth inhibition was 20.7% in assay [1]; 23.2% in assay [2]; 29.2% in assay [3]; 16.8% in assay [4]; 21.4% in assay [5]; 31.6% in assay [6].
